Screening results: PubChem, National Center for Advancing Translational Sciences (NCATS)
TGFb inhibitor = qHTS for Inhibitors of TGF-b | 410,000 tested, 1.2% active | HepG2 CAGA-GFP TGF-b/SMAD3 reporter, GFP fluorescence, 18 h; TGF-beta stimulated, 500 pg/mL final | Potency, µM (top dose mostly 46.1 µM), most hits filed as inhibitors; further: nearly all actives have a fitted effect of over 65% in size
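HEPG2 CAGA-GFP, 1000 cells/well; 2 h settle, 37 C; cpd via pin tool; TGF-b 500 pg/mL final; 18 h, 37 C; GFP imaging ex488/em500-530; %Activity normalised to -TGF-b and +DMSO controls; CRC fit, curve class.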
HepG2 viability = qHTS for Inhibitors of TGF-b: Cytotox Counterscreen; HepG2 CAGA-GFP viability, ATP luminescence, 18 h; Potency, µM (titrated, usually from 46.1 µM), actives largely listed as cytotoxic; 410,000 tested, 0.76% active; AID 588856, 2011
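CellTiter-Glo luminescence gave cytotoxicity after 18 hours at 37 degrees C. The cells were HepG2 CAGA-GFP in 1% FBS DMEM, stimulated with 500 pg/mL TGF-beta after compound addition. %Activity was normalised to no-cell wells (complete cell-killing) and DMSO (no toxicity), and curves were fitted and classified.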
HT1080 IDH1KD tx = qHTS for induction of synthetic lethality in tumor cells producing 2HG: qHTS for the HT-1080-IDH1KD cell line; 360,000 tested, 2% active; Potency, µM (doses to about 46.1 µM), actives largely listed as cytotoxic; HT-1080 IDH1 knockdown viability, ATP luminescence, 48 h
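Luminescent ATP read-out (CellTiter-Glo, 10 min at room temperature) after 48 h compound exposure at 37 °C gave viability of IDH1-knockdown HT-1080 cells. Activity was normalised to DMSO and cell-free wells, then fitted as concentration-response curves.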
IL-1B inflam inh = qHTS for Inhibitors of Inflammasome Signaling: IL-1-beta AlphaLISA Primary Screen. THP-1 LPS/ATP IL-1B secretion, AlphaLISA, 16 h; active compounds read low. activity change, % at 57.5 µM. 360,000 tested, 4.7% active. AID 743279, 2014; in the data active means activity change below about -50%; inconclusive means mostly about -30% to -49%
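Secreted IL-1B measured by AlphaLISA bead assay after 16 h compound exposure of THP-1 cells; compounds (final up to 57.5 uM) added 1 h before LPS (250 ng/mL) and ATP (1.25 mM) stimulation; lower signal means less secretion.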
Giardia kill = Small Molecules that selectively kill Giardia lamblia: qHTS; activity change, % at 7.66 µM, hits read low; 340,000 tested, 0.15% active; AID 540267, 2011; Giardia lamblia trophozoite viability; in the data active means activity change below about -80%; inconclusive means between about -30% and that limit;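 further: parasites exposed to compound for two days anaerobically before the ATP read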
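Viability, read as ATP luminescence: trophozoites at 100 cells/well, compound added, 48 hrs anaerobic at 37 deg C, then 15-30 min room-temperature development before reading.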
HT1080NT lethal = qHTS for induction of synthetic lethality in tumor cells producing 2HG: qHTS for the HT-1080-NT fibrosarcoma cell line | HT-1080-NT fibrosarcoma viability, CellTiter-Glo ATP luminescence, 48 h | Potency, µM (doses to about 46.1 µM), hits mostly cytotoxic | 360,000 tested, 1.6% active;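 further: NT is the 2HG producing partner of a matched IDH1 knockdown line; nearly all actives have a fitted effect of over 55% in size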
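Fibrosarcoma NT cells, 750 per well in 5% FBS RPMI, were exposed to compound for 48 hours. Viability: CellTiter-Glo luminescence.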
Numbers stand for hits; n = inactive; u = inconclusive; x = not tested or not shown. Only some compounds are listed: those with a hit (about 6.5% of all), similar ones and a draw of the others. Unless noted, the call rests on the fitted dose curve; in most records, active means well fitted curve in the direction sought with a large enough effect; inconclusive means small, poorly fitted or top-dose-only effect, or another doubt; inactive means no such curve, though single readings can be large; an effect the other way counts as inactive or inconclusive.

SMILES	TGFb inhibitor	HepG2 viability	HT1080 IDH1KD tx	IL-1B inflam inh	Giardia kill	HT1080NT lethal
CCOc1ccccc1CN1CCN(Cc2cc3ccccc3[nH]2)CC1CCO (stereo not given)	n	n	u	u	n	23µM
COc1ccc(S(=O)(=O)N2CCOc3ccccc32)cc1	n	n	13µM	n	n	u
COc1cc2c(cc1OC)C(SC)=NC(C)(C)C2	u	n	u	-101.5	n	u
CCOc1cccc(NC(=O)C2CC(=O)N(C)C2)c1 (stereo not given)	n	n	n	n	n	n
CCc1ccc(-n2c(C)nc3cc(C(=O)NCc4cccnc4)ccc32)cc1	n	n	n	u	n	n
CC(C#N)(NC(=O)COC(=O)c1ccccc1NCCO)C1CC1 (stereo not given)	n	n	n	n	n	n
CC(=O)NC1=NN(C(C)=O)C(C)(c2cccs2)S1 (stereo not given)	n	n	4.6µM	n	n	2.9µM
Clc1ccc2nccnc2c1	u	14µM	x	x	x	x
CC1(C)C(=O)NCCN1C(=O)CC1C(=O)NCCN1CC(c1ccccc1)c1ccccc1 (stereo not given)	n	n	n	n	n	n
CCc1c(O)nc(SCC(=O)Nc2nc3ccccc3s2)n(-c2ccc(C)cc2)c1=O	n	n	n	n	n	n
COc1ccc(NC(=O)CN(C)C(=O)C(CCSC)NC(=O)c2ccccc2)cc1 (stereo not given)	n	n	n	n	n	n
O=C(NCCNC(=O)c1ccco1)c1cccc(F)c1	n	n	n	n	n	n
COCCNc1nc(N)c([N+](=O)[O-])c(Nc2ccc(F)cc2)n1	n	n	15µM	n	n	u
CCOC(=O)N1CCN(C2=Nc3cccc4cccc2c34)CC1	n	n	n	x	n	n
CCOc1cccc2sc(N(CCN(C)C)C(=O)c3ccc4ccccc4c3)nc12	n	n	n	-101	n	n
CC(C(=O)N1c2ccccc2CCc2ccccc21)n1nnc(-c2ccc(N(C)C)cc2)n1 (stereo not given)	n	n	n	n	n	n
COc1ccccc1/C=C/C(=O)NCC(=O)N/N=C/c1ccccc1	n	n	n	n	n	n
CN(C)CCCN1C(=O)c2cccc3c([N+](=O)[O-])ccc(c23)C1=O	u	n	5.8µM	-51	n	u
Cc1ccc(S(=O)(=O)CCC(=O)OCC(=O)N2CCN(S(=O)(=O)c3ccccc3)CC2)cc1	n	n	n	n	n	n
Cc1cccc(CC(=O)NCCc2csc(-c3ccc(C(F)(F)F)cc3)n2)c1	n	n	x	x	x	x
Cn1cc(CN2CCC(n3nccc3NC(=O)c3ccccc3Cl)CC2)c2ccccc21	u	n	u	-82	n	u
O=C(NC(=O)c1ccncc1)NC(c1ccccc1)c1ccccc1	n	n	n	n	n	n
NN(Cc1ccccc1)C(=S)Nc1ccc(Cl)c(Cl)c1	n	n	n	-56	n	n
Cc1ccc(NC(=S)N/N=C/c2ccc(Cl)c([N+](=O)[O-])c2)cc1	n	n	n	n	n	n
COC(=O)c1cc(C(=O)OC)cc(-n2c(C)cc(C=O)c2C)c1	n	n	n	-66	n	n
SMILES	TGFb inhibitor	HepG2 viability	HT1080 IDH1KD tx	IL-1B inflam inh	Giardia kill	HT1080NT lethal
O=C(CN1c2ccccc2Sc2ccccc21)NNC(=O)Nc1ccc(Cl)c(Cl)c1	u	12.6µM	u	-92.0	u	20.6µM
CN1CCN(S(=O)(=O)c2ccc(NC(=O)c3ccccc3Cl)cc2)CC1	n	n	n	n	n	n
CCc1ccc2[nH]c(=O)c(CN(Cc3ccccc3)Cc3nnnn3Cc3ccccc3)cc2c1	n	n	x	x	n	x
Cc1cccc(Nc2nc(Nc3cccc(C)c3)nc(N3CCOCC3)n2)c1	u	n	x	x	x	x
COc1ccc(CCN2CC(C(=O)N(C)CC(=O)Nc3ccc(Cl)c(C(F)(F)F)c3)CC2=O)cc1OC (stereo not given)	n	n	n	n	n	n
COc1ccc(CNc2ncnc3sccc23)cc1	n	n	23µM	n	n	u
Cc1ccc(Cl)cc1NC(=S)N/N=C/c1cccc2ccccc12	n	n	2.6µM	n	n	3.7µM
C=CCc1cccc(/C=N/NC(=O)CNc2cccc3ccccc23)c1O	u	n	u	n	n	u
COc1ccc(/C=C/CN2CCCC(CO)(Cc3cccc(Cl)c3)C2)cc1 (stereo not given)	u	n	23µM	-78	n	u
CC(C)N1C/C(=C/c2ccsc2)C(=O)/C(=C/c2ccsc2)C1	7.9µM	n	u	-96	n	u
CCOc1ccc2ccccc2c1CNc1nnnn1CC	n	n	n	n	n	n
O=C(CCCN1C(=O)/C(=C/c2cccs2)SC1=S)Nc1cccc(O)c1	u	n	16µM	-94	n	u
O=CC(=O)c1ccc(Cl)cc1	n	n	x	x	x	x
COc1ccc(/C=C/C(=O)c2ccc(O)cc2)cc1CN1CCOCC1	u	n	u	-133.2	n	n
Cc1cccc2nc(CSc3nc4ccccc4[nH]3)cn12	n	n	n	-66	n	n
COc1cc(NC(=O)c2ccc(-c3cccnc3)c3ccoc23)cc(OC)c1OC	n	n	n	n	x	n
CCc1ccc(Nc2ncc3c(n2)CC(C)(C)CC3=O)cc1	n	n	n	-61.1	n	n
Cc1cc[n+](CC(=O)c2ccccc2)c2ccccc12	n	n	n	n	n	n
COC(=O)C1=C(C)NC2=C(C(=O)CC(c3cccs3)C2)C1c1ccsc1 (stereo not given)	n	n	u	n	n	n
CC(=O)c1cccc(CN2CCC(C(=O)Nc3ccc(Oc4cccnc4)cc3)CC2)c1	n	n	u	n	n	n
COc1ccc(CSc2nc3ccncc3n2CC(=O)Nc2ccc(C)c(F)c2)cc1	u	n	x	x	x	x
